The source of these data is PubChem BioAssay AID651789 (National Center for Advancing Translational Sciences (NCATS), 2012).

Structures are written as SMILES. Inconclusive results are not listed. A call without a number means that no potency is given here. The source made the active and inactive calls. Calls come from the whole dose curve; as a rule, active = well fitted inhibition curve with a large enough effect; inconclusive = small, poorly fitted or top-dose-only effect; inactive = no such curve, though single readings can be large or run the other way.
Potency is the fitted concentration of half-maximal effect.

The nature of this test: Acumen qHTS Assay for Inhibitors of the mTORC1 Signaling Pathway in WT MEF Cells: Hit Validation. Note: nearly all actives have a fitted effect of over 60% in size. To be noted: Acumen imaging; series mostly up to 37.3 µM. In a few lines:
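Read-out is immunofluorescent phospho-rpS6 (Ser235/236) normalised to PI-stained cell number, reported as % active cells using a 7.5 nM rapamycin threshold. Cells: WT or Tsc2-/-, p53-/- MEFs, compound-exposed 24 h at 37C; PI count also tracks viability.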
In general terms: Quantitative high-throughput screening tests each substance at several concentrations.
For the molecule `Cc1ccc(NC(=O)CSc2nc(-c3ccco3)cc(C(F)(F)F)n2)cc1C`, the Potency result is “inactive”.
The value for `Cc1ccc(NC(=O)CSc2ncc3c(n2)-c2ccccc2N(C)S3(=O)=O)c(Cl)c1` was “inactive”; that for `COc1cc2ncnc(Nc3ccc(F)c(Cl)c3)c2cc1OCCCN1CCOCC1` was “inactive”.
The value for `CCS(=O)(=O)c1ncc(Cl)c(C(=O)NCc2ccccc2)n1` was 3.29 µM (active); that for `CCc1ccccc1NC(=O)CSCc1cnn(-c2ccccc2)c1-n1cccc1` was “inactive”.
The result for `CCOc1ccccc1NC(=O)c1cn(C2CCCC2)c(=O)c2c1c1ccccc1n2C` reads “inactive”; that for `CCN(c1ccccc1)S(=O)(=O)c1cc(C(=O)Nc2ccc(Br)cc2)ccc1F`, 13.1 µM (active); that for `COc1ccc(N(Cc2ccccc2)C(=O)c2nc(S(C)(=O)=O)ncc2Cl)cc1`, 2.07 µM (active).
As to `COc1ccc(C)cc1NC(=O)CCNS(=O)(=O)c1cccc2nonc12`, the Potency entry was “inactive”.
The value for `O=C(NCCc1ccc(Cl)cc1)C(=O)NCC(c1cccs1)S(=O)(=O)c1cccs1` (stereo not given) was “inactive”.
